Consider six molecules from PubChem BioAssay (NCATS).

The nature of experiment [1]: AP1 Signaling Pathway (AID 357; active = well fitted curve in either direction with a large enough effect, not every such curve was filed as active;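 also: ME-180 reporter cells stimulated with EGF at its EC50 level; % is scaled to controls: 0 for no effect and ±100 for the full control effect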). In a few lines:
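A ratiometric CCF4 readout (405 nm excitation; 460 and 530 nm emission) quantified AP-1-driven beta-lactamase in ME-180 cells after 5 h with compound and EC50 EGF; AC50 values were derived for activators and inhibitors.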

Experiment [2] can be described thus: NFAT Signaling Pathway (AID 444; active = well fitted curve in either direction with a large enough effect, not every such curve was filed as active;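 also: carbachol stimulus at about its EC50 of 1 µM final; % is scaled to controls: 0 for no effect and ±100 for the full control effect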). Particulars: Jurkat NFAT-bla M1, carbachol, beta-lactamase ratio, 5 h; at 17.2 µM (top of the series) unless noted. In a few lines:
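Read-out: CCF4 FRET ratio (460 nm/530 nm) after 1 h RT dye loading, used for %activity and AC50 from titration series. Cells: Jurkat NFAT-β-lactamase/M1 line, treated with compound plus 1 uM carbachol for 5 h, 37 °C.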

A short description of experiment [3]: Stat Signaling Pathway (AID 446; active = well fitted curve in either direction with a large enough effect, not every such curve was filed as active;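 also: ME-180 cervical cancer cells given 40 pM IL-6 alongside compound; SIE-controlled beta-lactamase reporter measured as 460/530 nm FRET emission ratio; % is scaled to controls: 0 for no effect and ±100 for the full control effect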). The gist of the method: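 ME-180 SIE-bla cells; overnight plating; cpd + IL-6 40 pM, 5 h, 37 C; LiveBLAzer 2.5 h RT; 460/530 nm emission ratio. Normalized to 300 pM IL-6 and 125 nM JAK inhibitor controls.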
The target of experiment [4] is Glucocorticoid receptor (Homo sapiens) (UniProt P04150). Put plainly: GR-GFP Redistribution (AID 450;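 active = compounds whose dose series gives a full or clear partial fitted curve of increased nuclear translocation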; also: potency is read from the fitted curve at half-maximal effect). Particulars: U2OS GR-GFP nuclear translocation, laser cytometry, 2 h.
Experiment [5] shares this target. Put plainly: GR-EFC Redistribution (AID 451; calls by dose curve; also: potency is read from the fitted curve at half-maximal effect). The conditions noted are these: CHO-K1 GR-EFC translocation, beta-gal luminescence, 2 h. In a few lines:
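Translocation of GR-ED fusion to nuclear EA restores b-gal, read by luminescence after 1 h room-temperature detection. Engineered CHO-K1 biosensor cells, 1,000/well, exposed 2 h at 37 C to titrations up to 46 uM final.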

The target of experiment [6] is 3',5'-cyclic-AMP phosphodiesterase 4B (Homo sapiens) (UniProt Q07343). Kind of experiment: qHTS Assay for Inhibitors of PDE-IV (AID 607; active = well fitted activation curve with a large enough effect in the main read-out, with a control signal flat, not every such curve was filed as active; also: % of control where 0% means no effect). In a few lines: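 ACTOne HEK293 cells carry a modified cAMP-gated CNG channel and express endogenous PDE4; plated 1000 cells/well, compounds up to 22.9 uM final. Membrane-potential dye fluorescence (ex 535/em 590) was read; parental cells received 10 uM forskolin + 100 uM RO 20-1724.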

A short description of experiment [7]: qHTS Assay for Lipid Storage Modulators (AID 1519; calls by dose curve). Particulars: Drosophila S3 cells, BODIPY lipid droplet/cell ratio, laser cytometry, cells loaded with oleic acid. In a few lines: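 Cells seeded at 5,000 per well were treated with compounds over a concentration series and loaded with oleic acid (400 uM, as added). Lipid droplet fluorescence (488 nm excitation, 500-530 nm channel) was read by laser-scanning cytometry and normalized to 20 uM Triacsin C.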
For orientation: Quantitative high-throughput screening tests each substance at several concentrations.

The target of experiment [8] is Ubiquitin carboxyl-terminal hydrolase 1 (Homo sapiens) (UniProt O94782). Put plainly: Inhibitors of USP1/UAF1: Pilot qHTS (AID 504865).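 Also: rhodamine fluorescence freed from ubiquitin-rhodamine substrate followed over time; top concentration of the series differs between compounds; % is scaled to controls: 0 for no effect and ±100 for the full control effect; nearly all actives have a fitted effect of over 35% in size.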 In a few lines:
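Deubiquitinase activity followed as kinetic rhodamine fluorescence release from 150 nM Ub-Rho. 1 nM USP1/UAF1 with compound, after 15 min room-temperature preincubation, in HEPES pH 7.8 buffer containing TCEP, EDTA, BSA and Tween-20.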

Experiment [9] deals with Mitogen-activated protein kinase 10 (Mus musculus) (UniProt Q61831). Kind of experiment: JNK3 AlphaScreen Assay (AID 530; active = well fitted curve in either direction with a large enough effect, not every such curve was filed as active;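 also: kinase came from lysate of stimulated human HepG2 cells; signal reports phosphorylation of biotinylated GST-cJun 1-79 at Ser73 with 10 µM ATP; % is scaled to controls: 0 for no effect and ±100 for the full control effect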). The gist of the method:
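Room-temperature AlphaScreen kinase assay; pre-activated HepG2 lysate as JNK3 source, biotin-GST-cJun(1-79) substrate, 10 uM ATP, compound 15 min preincubation.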
(In general: Alpha assays give light when donor and acceptor beads are brought close together.)

Experiment [10] concerns the target ATP-dependent 6-phosphofructokinase (Trypanosoma brucei brucei) (UniProt O15648). Put plainly: qHTS Assay to Find Inhibitors of T. brucei phosphofructokinase: hit validation (AID 492961). In a few lines: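 Measures ADP output of PFK (1.25 nM) at 0.1 mM ATP, 0.5 mM F6P, pH 8.0 TEA buffer with 5 mM MgCl2. No-enzyme wells define full inhibition; uninhibited enzyme wells define zero.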

Experiment [11] deals with Luciferin 4-monooxygenase (Photinus pyralis) (UniProt P08659). Put plainly: Biochemical firefly luciferase enzyme assay for NPC (AID 624030).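 Also: purified P. pyralis luciferase at 10 nM with luciferin and ATP substrate; 0% = DMSO and -100% = full luciferase inhibition by PTC124 control; nearly all actives have a fitted effect of over 70% in size.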 In a few lines: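 Direct inhibition of firefly luciferase enzyme (10 nM final, 50 mM Tris Acetate) assessed by luminescence within 5 minutes. Percent activity scaled between DMSO and PTC124 positive control, with concentration-effect curves classified by fit quality and response.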

The nature of experiment [12]: qHTS profiling for inhibitors of Plasmodium falciparum proliferation (AID 504749). Also: potency is read from the fitted curve at half-maximal effect.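 As to activity, negative = inhibition: 0% = DMSO vehicle and full inhibition = artemisinin control.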 As to all read-outs here: nearly all actives have a fitted effect of over 60% in size. The conditions noted are these: P. falciparum in erythrocytes, SYBR Green DNA, 72 h; for activity, negative = inhibition: at 28.7 µM (top of the series). In a few lines:
(§1)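 Three-day growth assay of blood-stage parasites in erythrocytes (0.3% parasitemia, 2.5% hematocrit) at 37 C, 5% CO2, quantified by SYBR Green DNA staining after overnight detergent lysis.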

Experiment [13] deals with C2A. Described as above. The conditions noted are these: P. falciparum in erythrocytes, SYBR Green DNA, 72 h; series mostly up to 12.8 µM. In a few lines:
as §1

The subject of experiment [14] is CP191. The experiment is described as above. Particulars: P. falciparum in erythrocytes, SYBR Green DNA, 72 h; series mostly up to 12.8 µM. The gist of the method:
as §1

The subject of experiment [15] is CP238. The experiment is described as above. Particulars: P. falciparum in erythrocytes, SYBR Green DNA, 72 h; series mostly up to 12.8 µM. The gist of the method: as §1
The subject of experiment [16] is CP256. The experiment is described as above. Particulars: P. falciparum in erythrocytes, SYBR Green DNA, 72 h; series mostly up to 12.8 µM. The gist of the method:
as §1

Experiment [17] has as its system FAB9. The experiment is described as above. Particulars: P. falciparum in erythrocytes, SYBR Green DNA, 72 h; series mostly up to 12.8 µM. The gist of the method:
as §1

The subject of experiment [18] is JCK. The description is as above. Particulars: P. falciparum in erythrocytes, SYBR Green DNA, 72 h; series mostly up to 12.8 µM. The gist of the method:
as §1

The test system of experiment [19] is SC27B. The experiment is described as above. Particulars: P. falciparum in erythrocytes, SYBR Green DNA, 72 h; series mostly up to 12.8 µM. The gist of the method: as §1
Where [20] appears, read: measured here: cell count channel max response.
The mark [21] stands for this setting: measured here: lipid channel max response.

“And” between values parts separate entries of the source, which are not always exact repeats. Identical values can stand only once. Results filed as inconclusive are left out. More than one record can exist for a structure, and the calls need not agree. The source made the active and inactive calls. Unless noted, calls follow the shape of the dose curve; as a rule, active = well fitted curve in the direction sought with a large enough effect; inconclusive = small, poorly fitted or top-dose-only effect, or another doubt; inactive = no such curve, though single readings can be large; an effect the other way counts as inactive or inconclusive. Where only a bound is given, the exact number is not on record here.

Glucocorticoid receptor (Homo sapiens), sequence (P04150 whole entry, looked up): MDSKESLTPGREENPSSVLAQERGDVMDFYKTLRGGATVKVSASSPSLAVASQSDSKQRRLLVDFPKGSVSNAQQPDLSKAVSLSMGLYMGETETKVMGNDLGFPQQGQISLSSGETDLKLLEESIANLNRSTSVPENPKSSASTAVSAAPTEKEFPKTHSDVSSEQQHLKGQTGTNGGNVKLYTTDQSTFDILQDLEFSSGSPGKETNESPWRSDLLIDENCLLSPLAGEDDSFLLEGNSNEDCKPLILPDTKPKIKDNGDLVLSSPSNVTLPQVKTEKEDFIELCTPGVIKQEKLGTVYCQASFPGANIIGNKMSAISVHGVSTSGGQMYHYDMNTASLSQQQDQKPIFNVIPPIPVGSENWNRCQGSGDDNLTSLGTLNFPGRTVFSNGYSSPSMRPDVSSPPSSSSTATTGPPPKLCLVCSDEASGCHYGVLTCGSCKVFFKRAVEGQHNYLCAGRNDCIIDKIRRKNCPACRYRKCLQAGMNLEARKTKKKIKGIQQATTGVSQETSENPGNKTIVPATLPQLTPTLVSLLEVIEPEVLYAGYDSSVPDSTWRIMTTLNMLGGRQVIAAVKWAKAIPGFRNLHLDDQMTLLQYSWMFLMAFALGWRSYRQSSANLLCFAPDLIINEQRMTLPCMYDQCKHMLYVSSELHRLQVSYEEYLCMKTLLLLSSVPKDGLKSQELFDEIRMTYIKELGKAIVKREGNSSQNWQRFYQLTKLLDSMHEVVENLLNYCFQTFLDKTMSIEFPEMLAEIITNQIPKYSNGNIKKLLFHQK
3',5'-cyclic-AMP phosphodiesterase 4B (Homo sapiens), sequence (Q07343 whole entry, looked up): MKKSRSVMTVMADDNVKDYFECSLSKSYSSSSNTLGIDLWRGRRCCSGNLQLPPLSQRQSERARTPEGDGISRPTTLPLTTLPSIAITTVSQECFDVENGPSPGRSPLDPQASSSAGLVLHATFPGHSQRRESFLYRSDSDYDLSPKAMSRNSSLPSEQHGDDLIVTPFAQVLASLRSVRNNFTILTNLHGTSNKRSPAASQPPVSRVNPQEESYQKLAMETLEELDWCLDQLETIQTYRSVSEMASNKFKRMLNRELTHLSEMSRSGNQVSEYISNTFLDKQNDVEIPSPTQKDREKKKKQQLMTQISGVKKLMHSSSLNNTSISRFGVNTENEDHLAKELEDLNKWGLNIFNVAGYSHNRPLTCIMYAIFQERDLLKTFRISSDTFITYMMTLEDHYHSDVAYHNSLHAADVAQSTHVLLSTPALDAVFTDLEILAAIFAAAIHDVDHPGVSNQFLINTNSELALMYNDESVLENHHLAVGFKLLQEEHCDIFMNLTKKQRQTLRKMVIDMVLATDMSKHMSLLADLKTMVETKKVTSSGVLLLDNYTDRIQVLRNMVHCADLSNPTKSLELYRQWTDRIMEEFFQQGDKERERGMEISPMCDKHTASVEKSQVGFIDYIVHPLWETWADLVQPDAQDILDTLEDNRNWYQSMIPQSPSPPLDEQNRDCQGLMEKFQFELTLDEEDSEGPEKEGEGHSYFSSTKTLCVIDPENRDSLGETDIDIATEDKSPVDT
Ubiquitin carboxyl-terminal hydrolase 1 (Homo sapiens), sequence (O94782 whole entry, looked up): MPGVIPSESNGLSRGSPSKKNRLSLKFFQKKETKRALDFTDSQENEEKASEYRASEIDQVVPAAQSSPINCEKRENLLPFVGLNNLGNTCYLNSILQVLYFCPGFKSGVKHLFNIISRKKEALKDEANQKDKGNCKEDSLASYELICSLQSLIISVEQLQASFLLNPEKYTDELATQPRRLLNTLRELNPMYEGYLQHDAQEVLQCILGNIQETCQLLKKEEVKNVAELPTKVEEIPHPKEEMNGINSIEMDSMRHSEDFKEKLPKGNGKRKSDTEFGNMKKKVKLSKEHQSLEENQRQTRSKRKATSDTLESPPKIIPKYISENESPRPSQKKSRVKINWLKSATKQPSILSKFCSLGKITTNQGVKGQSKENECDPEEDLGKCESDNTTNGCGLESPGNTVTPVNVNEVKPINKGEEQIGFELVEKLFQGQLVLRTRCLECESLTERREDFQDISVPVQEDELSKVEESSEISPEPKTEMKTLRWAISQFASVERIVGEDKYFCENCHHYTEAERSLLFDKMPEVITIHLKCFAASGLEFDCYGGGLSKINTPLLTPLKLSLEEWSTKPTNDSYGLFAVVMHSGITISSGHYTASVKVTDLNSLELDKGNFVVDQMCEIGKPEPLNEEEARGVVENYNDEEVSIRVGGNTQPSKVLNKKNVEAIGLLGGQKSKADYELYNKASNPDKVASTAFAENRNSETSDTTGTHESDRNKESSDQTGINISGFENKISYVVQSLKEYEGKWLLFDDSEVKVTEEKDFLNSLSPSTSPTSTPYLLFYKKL
ATP-dependent 6-phosphofructokinase (Trypanosoma brucei brucei), sequence (O15648 whole entry, looked up): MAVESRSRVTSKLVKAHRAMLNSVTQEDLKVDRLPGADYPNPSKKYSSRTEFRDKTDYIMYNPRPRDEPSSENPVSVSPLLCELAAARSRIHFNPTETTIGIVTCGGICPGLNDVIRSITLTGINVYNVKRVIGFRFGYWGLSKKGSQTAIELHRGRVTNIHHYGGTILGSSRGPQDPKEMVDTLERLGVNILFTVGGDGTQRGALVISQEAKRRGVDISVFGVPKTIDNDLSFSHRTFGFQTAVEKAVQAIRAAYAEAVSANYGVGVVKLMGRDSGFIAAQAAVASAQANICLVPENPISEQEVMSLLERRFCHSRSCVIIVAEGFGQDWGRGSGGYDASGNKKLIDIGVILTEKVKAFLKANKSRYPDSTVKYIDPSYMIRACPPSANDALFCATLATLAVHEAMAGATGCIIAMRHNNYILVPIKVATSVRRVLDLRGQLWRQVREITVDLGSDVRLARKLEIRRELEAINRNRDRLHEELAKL
Luciferin 4-monooxygenase (Photinus pyralis), sequence (P08659 whole entry, looked up): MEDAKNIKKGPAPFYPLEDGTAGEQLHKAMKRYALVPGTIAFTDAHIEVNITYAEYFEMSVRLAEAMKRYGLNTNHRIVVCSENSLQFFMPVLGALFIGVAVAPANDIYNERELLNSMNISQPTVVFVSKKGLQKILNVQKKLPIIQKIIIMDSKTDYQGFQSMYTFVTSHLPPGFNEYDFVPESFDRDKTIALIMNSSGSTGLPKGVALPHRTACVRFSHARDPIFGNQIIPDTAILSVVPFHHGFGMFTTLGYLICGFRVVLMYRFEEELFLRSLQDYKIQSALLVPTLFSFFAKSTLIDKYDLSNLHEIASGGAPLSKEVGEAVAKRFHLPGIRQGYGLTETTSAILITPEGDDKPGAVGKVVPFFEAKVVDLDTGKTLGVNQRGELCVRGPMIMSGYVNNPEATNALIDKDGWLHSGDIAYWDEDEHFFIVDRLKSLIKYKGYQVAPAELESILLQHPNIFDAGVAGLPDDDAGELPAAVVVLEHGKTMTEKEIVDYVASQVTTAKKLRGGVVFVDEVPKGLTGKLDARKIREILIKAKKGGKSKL

In the case of `Cc1ccccc1OC[C@H](O)CO`, the molecule was called inactive in [1], in experiment [3] and in experiment [6]. Moreover, the activity change, negative = inhibition in [2] is 11.2% (inactive); in [7] (at 25.7 µM (top of the series)), -0.676% (inactive). Also, the Potency in [4] and in [5] was > 20.6 µM (inactive) throughout. Besides, the max response was -3.4% in experiment [7] (setting [20]) and -5.46% in [7] (setting [21]). For the same molecule, the Potency entry in experiment [8] is “inactive”.
With `CC(=O)Nc1cc2ccccc2oc1=O`, the molecule was classed as inactive in experiment [1], in experiment [3] and in experiment [6]. For the same molecule, the activity change, negative = inhibition in experiment [2] is -6.5% (inactive); in experiment [7] (at 25.7 µM (top of the series)) it was 2.36% (inactive). In addition, the Potency in [4] and in [5] was > 20.6 µM (inactive) each time. Besides, the Potency entry in experiment [9] and in [8] was “inactive” throughout. The max response in [7] (setting [20]) was -14.5%; in experiment [7] (setting [21]), -11.4%.
Take `CCN[C@@H]1C[C@H](N)[C@H](O[C@H]2OC(CN)=CC[C@H]2N)[C@@H](O)[C@H]1O[C@H]1OC[C@@](C)(O)[C@@H](NC)[C@@H]1O`: the molecule was classed as inactive in experiment [1], in [3], in experiment [6] and in experiment [10]. In addition, the activity change, negative = inhibition in experiment [2] is -14.4% (inactive); in experiment [7] (at 25.7 µM (top of the series)), -1.78% (inactive). Moreover, the Potency entry in [9], in experiment [11], in experiment [13], in experiment [14], in experiment [15] and in experiment [16] was “inactive” throughout. For the same molecule, the Potency result in [17], in experiment [18] and in [19] was “inactive” in each case. In addition, the max response in experiment [7] (setting [20]) is -6.32%; in experiment [7] (setting [21]) it was -1.8%. Further, the activity, negative = inhibition in experiment [12] (parasite line A) was 6.1% (inactive); in experiment [12] (parasite line B), 14.9% (inactive).
Consider `O=C(N/N=C\c1ccc([N+](=O)[O-])o1)c1ccc(O)cc1`, for which the molecule was classed as inactive in experiment [1], in experiment [3], in experiment [6] and in experiment [10]. Moreover, the activity change, negative = inhibition in [2] was 1.26% (inactive); in [7] (at 25.7 µM (top of the series)), -1.38% (inactive). For the same molecule, the Potency in experiment [5] is > 20.6 µM (inactive); in experiment [12] (parasite line A), 1.41 µM (active); in [12] (parasite line B), 2.82 µM (active); in experiment [13], 3.16 µM (active); in [14], 3.16 µM (active); in [15], 3.16 µM (active). Moreover, the Potency is 3.55 µM (active) in experiment [16], 3.16 µM (active) in [17], 3.98 µM (active) in [18] and 3.55 µM (active) in experiment [19]. Also, the Potency entry in experiment [9] and in experiment [11] was “inactive” each time. Further, the max response in [7] (setting [20]) is -7.99%; in experiment [7] (setting [21]) it was -11.6%.
Take `CC(=O)/C(C)=N\O`: the call in [1], in experiment [3] and in experiment [6] was inactive. In addition, the results for the activity change, negative = inhibition in experiment [2] and in [7] (at 57.5 µM (top of the series)) were 4.19% [at 38 µM] (inactive) and -1.01% (inactive), respectively. Besides, the Potency in experiment [4] was 7.38 µM (active) and > 46 µM (inactive). The Potency result in [9] and in experiment [8] was “inactive” in each case. Also, the max response was -2.91% in experiment [7] (setting [20]) and -2.64% in experiment [7] (setting [21]).
Take `CC1(C)S[C@@H]2[C@H](NC(=O)COc3ccccc3)C(=O)N2[C@H]1C(=O)O` (tested in a mixture with another compound): the molecule was called inactive in [1], in experiment [3] and in experiment [6]. For the same molecule, the results for the activity change, negative = inhibition in experiment [2] and in experiment [7] (at 25.7 µM (top of the series)) were -7.06% (inactive) and 1.44% (inactive), respectively. Further, the Potency entry in experiment [9] and in [8] was “inactive” in each case. The results for the max response in experiment [7] (setting [20]) and in [7] (setting [21]) were -7.85% and -7.74%, respectively.
